# Hits are enriched below; roughly 21% of the tested compounds scored in any of these assays.
# Pf growth 48h = Primary qHTS for delayed death inhibitors of the malarial parasite plastid, 48 hour incubation; P. falciparum luciferase growth in erythrocytes, 48 h; Potency, µM (highest dose often 28.7 µM), usual class: inhibitors; 310,000 compounds, 5.9% hits; AID 504832, 2011
#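 Firefly luciferase activity from engineered P. falciparum reports growth; inhibitors lower the luminescent signal. Cultures contained 2% hematocrit erythrocytes at 0.1% final parasitemia.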
# NS1 function inh = qHTS Assay for Inhibitors of Influenza NS1 Protein Function; 270,000 compounds, 0.4% hits; Potency, µM (series often up to 46.1 µM); calls by dose curve; also: actives are rising curves; nearly all actives have a fitted effect of over 50% in size
#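 A cell-based growth assay was used: compounds that relieve NS1-induced slow growth of budding yeast raise OD600. Assay medium was yeast nitrogen base with ammonium sulphate and -URA supplement, pH 6.0, with 2% galactose.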
# CHX counter = Cycloheximide Counterscreen for Small Molecule Inhibitors of Shiga Toxin; cell reporter, cycloheximide protein synthesis inhibition counterscreen; max response, %; 300,000 compounds, 12% hits; in the data active = max response mostly above about 13%, no sharp cut-off; inactive = mostly below about 14%; also: read at 38.3 µM for the half of the compounds with a filed dose
# Pf growth 96h = Primary qHTS for delayed death inhibitors of the malarial parasite plastid, 96 hour incubation; P. falciparum luciferase reporter growth, 96 h; Potency, µM (series often up to 28.7 µM), actives largely listed as inhibitors; 320,000 compounds, 6.9% hits; AID 504834, 2011
#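 Two parasite generations (96 h, 37 C, 5% CO2) of compound exposure in infected erythrocytes (0.05% parasitemia, 2% hematocrit). Luciferase-reporter P. falciparum; decreased luminescence indicates inhibited growth, aimed at apicoplast-acting delayed death.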
# Sm TGR block = qHTS Assay for the Inhibitors of Schistosoma Mansoni Peroxiredoxins; Potency, µM (doses to about 114 µM), hits mostly inhibitors; Schistosoma mansoni thioredoxin glutathione reductase (TGR), Q962Y6; purified TGR, DTNB reduction, TNB absorbance 405 nm; 360,000 compounds, 3% hits; also: nearly all actives have a fitted effect of over 60% in size
#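 TGR 20 nM + NADPH 100 uM (dispensed conc.), cpd preinc 15 min RT; start with NADPH (500 uM addition) then DTNB (15 mM addition). Kinetic TNB absorbance, 405 nm filter. Four-parameter Hill fit across titration.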
# Shiga inhibitor = A qHTS for Small Molecule Inhibitors of Shiga Toxin | Vero cells, Shiga toxin protein synthesis inhibition reporter | inhibition, % at 38.7 µM | 290,000 compounds, 9.2% hits | AID 2315, 2010; in the data active = inhibition mostly above about 28%, no sharp cut-off; inactive = mostly below about 43%
# NS1 inh valid = Assay for Inhibitors of Influenza NS1 Protein Function: Hit Validation | shares compounds with NS1 function inh | influenza NS1 function cell assay, 15-point titration | activity change, negative = inhibition, % at 32.9 µM | 1,400 tested, under 10 active; calls by dose curve
# PR8 titer = Assay for Inhibitors of Influenza NS1 Protein Function: Influenza virus replication assay in MDCK cells infected with virus A/PR/8/34 | MDCK infected influenza A/PR/8/34, virus titer TCID50; hits give low values | 95 compounds, 30% hits | shares compounds with NS1 function inh | virus titer (log TCID50), log10 TCID50 at 5 µM; call rule not given here
# Numbers stand for hits; n = inactive; u = inconclusive; x = not tested or not shown; + = active, no number. Unless noted, calls follow the shape of the dose curve; as a rule, active = well fitted curve in the direction sought with a large enough effect; inconclusive = small, poorly fitted or top-dose-only effect, or another doubt; inactive = no such curve, though single readings can be large; an effect the other way counts as inactive or inconclusive.
SMILES,Pf growth 48h,NS1 function inh,CHX counter,Pf growth 96h,Sm TGR block,Shiga inhibitor,NS1 inh valid,others
C#CCOc1ccc(/C=C2/C(=O)N(c3cccc(C(=O)O)c3)N=C2C)cc1OC,n,11µM,n,n,n,n,u,
Cc1[nH]c2ccc(-c3nnc(SCC(=O)NCc4ccco4)n3Cc3ccccc3)cc2c1C,x,3.5µM,n,u,n,n,n,
COc1cc(/C=N/NC(=O)c2ccc(CN3C(=O)c4cccc5cccc3c45)cc2)cc(OC)c1O,8.3µM,13µM,n,u,n,n,n,
Cc1cccc([C@@H]2[C@@H]3C(=O)N(Cc4ccccc4)C(=O)[C@@H]3[C@]3(Cc4ccccc4)C(=O)N(c4cccc(F)c4)C(=O)N23)c1,u,x,x,u,n,x,x,
CC(C)NC(=O)CCn1c(=S)oc2ccccc21,n,x,n,u,n,n,x,
COc1ccc(Cl)cc1NC(=O)Cn1c(=O)n(Cc2nc(C)no2)c(=O)c2ccccc21,x,x,x,x,n,x,x,
CCc1ccc(NC(=O)C2CCN(C(=O)N3CC(CC)Oc4ccccc43)CC2)cc1 (centres undefined),x,x,x,x,n,x,x,
CC(Sc1nccn1C)C(=O)Nc1ccc(Cl)cn1 (centres undefined),n,x,x,n,n,x,x,
Cc1ccc(-c2nc(CS(=O)(=O)CC(=O)NC3CCCCC3C)c(C)o2)cc1 (centres undefined),x,3.2µM,n,n,35µM,n,n,
CSC1=NCCN1C(=O)c1ccc2c(c1)OCO2,u,u,n,u,n,n,n,
O=C(CSc1nc2ccccc2c(=O)n1-c1ccc(F)cc1)Nc1ccc(C(=O)O)cc1,n,14µM,n,n,n,n,u,
CCn1c(SCC(=O)O)nnc1-c1cc2c(C)nn(-c3ccccc3)c2s1,n,u,n,n,n,n,n,
N/C(=N\OC(=O)CCCOc1ccccc1)c1cccc([N+](=O)[O-])c1,n,x,n,u,n,n,x,
Cc1ccc(-c2ccc(S(=O)(=O)N3CCN(C)CC3)cc2)cc1,n,11µM,n,x,n,n,n,
COC(=O)c1c(NC(=S)Nc2cc(OC)c(Cl)cc2OC)sc2c1CCCCC2,n,11µM,n,n,n,n,n,PR8 titer=n
Cc1ccc(C(=O)Nc2ccccc2C(=O)O)cc1S(=O)(=O)Nc1ccccc1,n,15.8µM,n,n,n,n,n,
COc1ccc(/C=N/Nc2nc(-c3cccc(S(=O)(=O)N4CCCC4)c3)cs2)cc1OC,9.3µM,13µM,n,12µM,n,+,n,
C=CCn1c(SCC(=O)N(CC)CC)nc(O)cc1=O,n,2.5µM,n,n,n,n,n,
CCCc1cc(C(=O)N/N=C/c2ccc(CC)s2)c2ccccc2n1,u,n,n,u,n,n,x,
COc1ccccc1NC(=O)CSCc1cc(=O)n2c(C)csc2n1,n,n,n,n,n,n,x,
CC1CCN(S(=O)(=O)c2ccc3c(c2)N(CC(=O)NCCCOC(C)C)C(=O)CO3)CC1,n,u,n,n,n,n,n,
OC(CN1CCC(Cc2ccccc2)CC1)c1ccccc1 (centres undefined),u,n,n,u,n,n,x,
COc1ccc(Oc2nc(C)cc(C)c2C#N)cc1,u,u,n,x,n,n,n,
Cc1ccc(-n2c(SCC(=O)NNC(=S)Nc3ccccc3)nc3ccccc3c2=O)cc1,n,4.5µM,n,n,n,n,n,
Cc1ccc(CC(=O)Nc2ccc(S(=O)(=O)N3CCOCC3)cc2)cc1,n,u,n,n,n,n,n,

# Screens from PubChem.
